Measured values from PubChem BioAssay AID504550 (Sanford-Burnham Center for Chemical Genomics, 2011).
The list shows a part of the results. Calls of active or inactive are those of the source.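 Rule for the calls: active = mean activation at 20 µM of at least 40%; inactive = the rest.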

Molecular target: Neurotensin receptor type 1 (Homo sapiens) (UniProt P30989)
Assay: beta-arrestin-GFP spots via human NTR1 – imaging, U2OS cells, single concentration, confirmation (AID 504550);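 note: 0% = DMSO without peptide and 100% = 100 nM NTR1 peptide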
Details: NTR1-U2OS beta-arrestin-GFP translocation imaging; at 20 µM; active compounds read high

Chain of Neurotensin receptor type 1 (Homo sapiens) (P30989 whole entry, looked up): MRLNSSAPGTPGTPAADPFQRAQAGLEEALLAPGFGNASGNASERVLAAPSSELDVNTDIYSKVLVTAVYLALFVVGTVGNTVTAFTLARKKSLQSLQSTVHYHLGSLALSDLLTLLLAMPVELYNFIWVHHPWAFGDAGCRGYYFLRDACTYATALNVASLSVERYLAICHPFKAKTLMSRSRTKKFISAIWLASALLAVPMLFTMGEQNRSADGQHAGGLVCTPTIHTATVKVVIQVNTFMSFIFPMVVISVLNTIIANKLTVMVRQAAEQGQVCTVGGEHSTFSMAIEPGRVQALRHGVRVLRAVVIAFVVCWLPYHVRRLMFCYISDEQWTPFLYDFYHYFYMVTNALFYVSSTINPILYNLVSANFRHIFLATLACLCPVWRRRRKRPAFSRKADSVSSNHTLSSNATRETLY

## Cc1cccc(N2C(=O)NC(=O)/C(=C\c3cnn(-c4ccccc4)c3)C2=O)c1
  activation: 47.1% (active)

## O=C1NC(=O)N(CCc2ccc(F)cc2)C(=O)/C1=C/C=C/c1ccccc1
  activation: 43.1% (active)
